# Screening results from PubChem.
# HEK293 tox: HEK 293 cell cytotoxicity | hit rate 6.6% among 94,000 | HEK 293 viability, ATP luminescence (CellTiter-Glo), 48-72 h | Potency, µM (series often up to 115 µM), for the others: at the top dose activity change, negative = cytotoxicity, hits mostly inhibitors; also: nearly all actives have a fitted effect of over 60% in size
#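 Viability of HEK 293 cells, plated at 250 cells/well, was judged by cellular ATP after compound treatment for 48 or 72 hr. Luminescence was imaged 10 min after CellTiter-Glo addition at room temperature.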
# NPR1 antag: human Npr1 receptor antagonism; P16066; Potency, µM (series often up to 46.3 µM), for the others: at the highest dose activity change, negative = inhibition, actives largely listed as inhibitors; HEK293 hNpr1 GloSensor cGMP, ANP-stimulated luminescence; hit rate 1.6% among 76,000; calls by dose curve; also: nearly all actives have a fitted effect of over 60% in size
#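 HEK293 cells stably expressing human Npr1 and cGMP GloSensor pGS-40F, loaded 2 h with 2% GloSensor reagent, given compound 30 min at room temperature. Luminescence read before and 20 min after 0.1 nM hNppA.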
# Luciferase inh: inhibitors of firefly (Photinus pyralis) luciferase. P08659. purified P. pyralis luciferase, luminescence, biochemical. Potency, µM (doses to about 115 µM), usual class: inhibitors. hit rate 2.5% among 76,000. AID 1347043; also: nearly all actives have a fitted effect of over 65% in size
#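 Luminescence read by CCD imager after adding enzyme (10nM final) to wells holding compound, titrated in qHTS. Substrates 10uM each D-luciferin and ATP; buffer 50mM Tris acetate pH 7.5, 10mM Mg acetate, Tween-20, BSA.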
# GPT2 inhibitor: GPT2 alanine aminotransferase inhibition. Recombinant GPT2, coupled pyruvate oxidase/HRP Amplex Red fluorescence. Q8TD30. Potency, µM (highest dose often 57.7 µM), for inactives: at the highest dose activity change, negative = inhibition, usual class: inhibitors. hit rate 0.25% among 100,000; also: nearly all actives have a fitted effect of over 60% in size
# Target sequence (Q8TD30 whole entry, looked up): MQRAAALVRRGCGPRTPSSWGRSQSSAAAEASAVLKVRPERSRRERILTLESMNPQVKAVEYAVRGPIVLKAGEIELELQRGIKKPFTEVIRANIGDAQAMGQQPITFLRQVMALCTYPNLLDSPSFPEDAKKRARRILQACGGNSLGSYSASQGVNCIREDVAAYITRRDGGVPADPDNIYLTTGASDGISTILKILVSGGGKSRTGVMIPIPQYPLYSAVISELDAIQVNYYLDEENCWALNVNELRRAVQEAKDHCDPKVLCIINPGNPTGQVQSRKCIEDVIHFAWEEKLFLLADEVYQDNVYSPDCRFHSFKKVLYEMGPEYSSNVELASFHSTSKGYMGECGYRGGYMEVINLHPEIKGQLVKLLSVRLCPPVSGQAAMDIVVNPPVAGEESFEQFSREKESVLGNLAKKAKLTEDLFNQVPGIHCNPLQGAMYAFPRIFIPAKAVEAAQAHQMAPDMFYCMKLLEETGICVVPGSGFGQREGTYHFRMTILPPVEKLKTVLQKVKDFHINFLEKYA
#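 Inhibition is scored from Amplex Red fluorescence generated when pyruvate oxidase and HRP act on pyruvate released by GPT2. Reactions contain 10ng/uL enzyme, 250uM a-KG and 2mM L-alanine and run 30 min at room temperature.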
# NIH3T3 tox: NIH 3T3 cell cytotoxicity | NIH 3T3 viability, CellTiter-Glo ATP luminescence, 48-72 h | Potency, µM (top dose mostly 96.7 µM), for inactives: top-dose activity change, negative = cytotoxicity, usual class: inhibitors | hit rate 4.3% among 94,000; also: nearly all actives have a fitted effect of over 55% in size
#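 Cells were seeded at 400 per well, treated with pin-transferred compound, and kept 48 or 72 hr at 37 °C before CellTiter-Glo addition and luminescence imaging of cellular ATP.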
# * = called active by the depositor; i = inactive; ? = inconclusive; · = no result given; [ ] = remark or other dose. Hits are enriched below; roughly 10% of the tested compounds scored in any of these assays. Unless noted, calls follow the shape of the dose curve; as a rule, active = well fitted curve in the direction sought with a large enough effect; inconclusive = small, poorly fitted or top-dose-only effect, or another doubt; inactive = no such curve, though single readings can be large; an effect the other way counts as inactive or inconclusive. % is scaled to controls: 0 for no effect and ±100 for the full control effect; potency is read from the fitted curve at half-maximal effect.
SMILES,HEK293 tox,NPR1 antag,Luciferase inh,GPT2 inhibitor,NIH3T3 tox
CCOC(=O)C1CCN(C(=O)c2cc(-c3ccncc3)cn2Cc2ccc(C)cc2)CC1,?,4%,i,i,?
CNc1nccc(N2CCC(CC(=O)NCCC(C)C)CC2)n1,32µM*,6%,i,2%,?
CCn1nc(-c2cccc(-c3ccnn3C)c2)nc1N(C)C,79µM*,-2%,i,-11%,-21%
CC(=O)Nc1ccccc1-c1c(C)nn2c1N(CCCc1ccccc1)CCC2,?,?,i,1%[88.5 µM],25µM*
Cc1ccccc1C(=O)N1CCC(N2C(=O)c3c(c(C)nn3-c3ccccc3)C2C2CC2)C1 (centres undefined),28µM*,·,·,·,?
CC1(C(=O)Nc2ccncc2)CCCc2cnc(Nc3ccccc3)nc21 (centres undefined),?,-17%[70.6 µM],i,-7%[88.5 µM],?
CNC(=O)c1cc(C2CC2)nc2onc(C3CCCN3C(=O)c3ccc(F)cc3)c12 (centres undefined),-16%,·,·,·,-16%
CCOC(=O)c1ccc(Nc2nc(-c3ccccc3)no2)cc1,?,-30%,?,i,?
COc1ccc(C(=O)N2CCCC(Cc3ncc(C)n3Cc3ccccc3)C2)c(OC)c1 (centres undefined),-21%,-3%,22µM*,-1%,-7%
Cc1nc(-c2cn(C3CCCN(C(=O)C(C)Oc4ccc(Cl)cc4)C3)nn2)no1 (centres undefined),-3%,-1%,i,4%,-22%
Cc1nn(Cc2ccccc2)c(C)c1[C@@H]1C=C[C@@H](NC(=O)c2ccco2)C1,71µM*,-2%[70.6 µM],i,1%[88.5 µM],?
CC1=C[C@@H](CNc2ccccn2)[C@H](C(C)C)C[C@H]1Cc1nnc(-c2cncn2C)o1,63µM*,-14%[70.6 µM],i,3%[88.5 µM],?
N#Cc1ccc(C(=O)N2CCC3(CC2)NC(=O)N(Cc2ccc(Cl)cc2)C3=O)cc1,?,?,i,i,16µM*
COCCCN(CCC(=O)NCCc1ccccc1)C(=O)c1cc(C)oc1C,?,-2%,i,3%,?
CCN1CCN(C(=O)c2cc(-c3ccc(F)cc3)nc3c2cnn3C)CC1,-3%[172 µM],·,·,1%[88.5 µM],?
COc1ccc(N2CCN(c3nc(C(=O)NCc4ccco4)cs3)CC2)cc1,?,-25%,i,?,?
Cc1ccc(C(=O)NC(C(=O)N2CCCCC2)C2CCN(C(=O)C(C)C)CC2)cc1 (centres undefined),?,-4%,i,i,?
O=C(NCCn1ccn2nc(-c3ccc(F)cc3)cc2c1=O)c1cccs1,-7%,-19%,?,i,-6%
CN(C)c1ccc(CN2CCC3(C2)C(=O)N(C)c2ccccc23)cc1 (centres undefined),79µM*,-6%[70.6 µM],i,1%[88.5 µM],?
COCCNC(=O)CCCN1C(=O)COc2ccc(C(=O)COc3ccc(F)c(Cl)c3)cc21,?,-3%,i,1%,?
COc1cccc(CN2CCC(N3C(=O)C(OCC4CC4)C34CCCCC4)CC2)c1OC (centres undefined),?,-9%,i,3%,?
CN(C)c1ccc(-c2ccnc(N[C@H]3CO[C@H]4[C@@H]3OC[C@H]4OC(=O)Nc3cccc(C#N)c3)n2)cc1,14µM*,?,i,i,?
CCCN(C)c1nccnc1OC1CCN(C(=O)C2CCC2)C1 (centres undefined),?,-8%,?,3%,?
CN(Cc1ccccc1)C(=O)c1cn2ccnc(-c3ccccc3)c2n1,?,-5%,i,3%,-26%
C=CCN1CCN(C(=O)c2c(C)oc3c2CN(Cc2ccc(F)cc2)CC3)CC1,?,0%,i,2%,-24%
O=[S+]([O-])(NC1CCN(Cc2ccc(-c3ccsc3)cc2)C1)c1cccs1 (centres undefined),40µM*,·,·,-1%,35µM*
COc1cccc(-c2cc(C3CCN(C(=O)Nc4cccc(SC)c4)CC3)[nH]n2)c1,?,1%,i,-9%,45µM*
Cc1noc(C)c1[S+](=O)([O-])NCCNC(=O)c1cccc(-c2ncccc2C#N)c1,i,·,·,-7%,i
O=C(Nc1cccc(C(F)(F)F)c1)N[C@H]1CO[C@H]2[C@@H]1OC[C@@H]2n1cc(CC2CCCCC2)nn1,40µM*,?,i,4%,?
OCC1CN(c2ncccn2)CC12CCN(Cc1cccc3[nH]ccc13)CC2 (centres undefined),79µM*,-11%,i,i,?
